The source of these data is PubChem BioAssay (NCI).

The structures appear in SMILES notation. Compounds without any hit were thinned out: in the full panel of roughly 83,000, 20% have a hit.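 Activity criterion: percent growth below 10, measured after cells in 96-well plates were exposed to a single compound concentration for 48 hours.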 Active and inactive are the calls of the source.

The assay relates to EKVX NSCLC. The experiment in a line: NCI-60 one-dose screen, 48 h (100 = growth as untreated, 0 = no growth, -100 = all killed). The note with it: 10 µM unless noted. How it is done: Growth inhibition of the EKVX human Non-Small Cell Lung tumor cell line is measured as a screen for anti-cancer activity. Cells are grown in 96 well plates and exposed to the test compound for 48 hours. Compounds are tested at a single concentration, which is 10^-5 M for most compounds. The reported endpoint is percent growth (GI% or GIPRCNT), where numbers from 0 - 100% represent growth inhibition, and numbers from -100% - 0 represent cell death. For example, a value of 40 represents 60% growth inhibition. A value of 0 means no net growth occurred over the course of the experiment. A value of -40 indicates 40% of cells at the beginning of the experiment died by the end of the experiment. A value of -100 means all cells are dead at the end of the experiment.
NCI-60 Human Tumor Cell Lines Screen was performed using the standard one-dose NCI protocol, which is described in more detail at https://dtp.cancer.gov/discovery_development/nci-60/default.htm.
Compounds with GIPRCNT values below 10 were considered active. Activity score was based on GIPRCNT using the following formula: […]
Score is 0 for GIPRCNT values of 100 or above, 50 for GIPRCNT values of 0, and 100 for GIPRCNT values of -100.
`NC(=O)CSc1nc(-c2ccc(F)cc2)cc(-c2ccco2)n1`: the growth was 95.8% (inactive). `CNCCNc1nc2ccccc2c2c(=O)c3cccc(C)c3sc12`: the growth was 46.4% (inactive).

With `COc1cc(/C=C/C(=O)N2c3ccccc3CC2C)c(OC)c2c1OCO2` (stereo not given), the growth is 87.7% (inactive). Regarding `O=c1cc(-c2ccccc2)oc2cc(OCc3cn(Cc4ccc(F)cc4)nn3)cc(OCc3cn(Cc4ccc(F)cc4)nn3)c12`, the growth was 57.2% (inactive). Next, `O=C(COc1cc(O)c2c(=O)cc(-c3ccccc3)oc2c1)Nc1ccccc1`: 103% (inactive); `O=C1/C(=C/c2cccc(O)c2)COc2ccc(O)cc21`: 93.9% (inactive); `Cn1c(/C=C(\C#N)c2ccccc2)nc2c(N3CCOCC3)nc(Cl)nc21`: -72.4% (active). As for `CN1CCN(Cc2ccc(NC(=O)c3[nH]ncc3Nc3cc(OC4CCCC4)ncn3)cc2)CC1`, the growth was 60.1% (inactive).

Regarding `COc1ccc(-c2c(-c3ccc(OC)c(O)c3)cnc3ncnn23)cc1`, the growth is 98.1% (inactive). Next, `N#C/C(=C\c1c(-c2ccccc2)[nH]c2ccccc12)C(=O)c1ccccc1`: 68.5% (inactive). As for `CCCCCCCCCCCCCCn1cc(C2=C(c3coc4ccc(OC)cc34)C(=O)NC2=O)c2ccccc21`, the growth is 90.9% (inactive). `NCCOc1ncccc1/C=C1\c2ccccc2-c2ccc([N+](=O)[O-])cc21`: the growth was -19% (active).

As for `Cc1nc(Nc2cn[nH]c2C(=O)Nc2ccc(CN3CCN(C)CC3)cc2)c2ccsc2n1`, the growth is 106% (inactive). As for `COc1ccc(/C=C2/SC(=O)N(CC(=O)N3CCN(c4cc5c(cc4F)c(=O)c(C(=O)O)cn5C4CC4)CC3)C2=O)cc1`, the figure is 114% (inactive); as for `NCCNc1nc2ccccc2c2c(=O)c3cc(F)cc(Cl)c3sc12`, -68.5% (active); as for `COC(=O)/C(CCC=C(C)C)=C1\[C@@H](OC(C)=O)C[C@@]2(C)[C@H]1C[C@@H](O)[C@H]1[C@@]3(C)CC[C@H](NC(=O)c4cnccn4)[C@@H](C)[C@@H]3CC[C@@]12C`, 94.1% (inactive). As for `Nc1n[nH]c2ccc([C@@H]3Nc4ccc5[nH]ncc5c4[C@H]4[C@H]5CCC(C5)[C@H]43)cc12`, the figure is 40.2% (inactive); as for `COc1cc2nc(-c3cccc4cccnc34)nc(NC3CCN(Cc4ccccc4)CC3)c2cc1OC`, -66.2% (active); as for `CN(C)/C=C1\SC(=Nc2ccc(Cl)cc2)NC1=O`, 95.6% (inactive). As for `C=C1C(=O)O[C@H]2[C@H]1CC/C(COC(=O)/C=C\C(=O)O)=C\CC[C@@]1(C)O[C@@H]21`, the growth is 102% (inactive).

Regarding `O=Cc1c(OCc2cnnn2CC(=O)Nc2ccc(Cl)cc2)ccc2ccccc12`, the growth was 96.6% (inactive). As for `CN1C(=O)N(C)C2(c3ccccc3)OC(=S)NC12c1ccccc1` (stereo not given), the figure is 90.8% (inactive); as for `COc1ccc(Cn2cc(Cn3c(=O)c(-c4nc5ccccc5[nH]4)cc4ccccc43)nn2)c(OC)c1OC`, 30.8% (inactive).

As for `O=C(CCN1C(=O)c2ccccc2C1=O)Nc1ccc(Cl)cc1`, the growth was 88.2% (inactive). As for `O=C(/C=C/c1ccc(C(F)(F)F)cc1)c1ccc(Nc2nc(NCCO)nc(N3CCOCC3)n2)cc1`, the figure is 65.4% (inactive); as for `COc1ccc2[nH]c(O)c(N=NC(=O)c3oc4ccccc4c3C)c2c1`, 37.3% (inactive); as for `COc1ccc(C2C3=C(COC3=O)N(CCO)c3cc4c(cc32)CCC4)cc1OC` (stereo not given), 23.3% (inactive). Take `O=c1oc2ccc(-c3ccc(F)cc3F)cc2c(=O)n1-c1cccc(C(F)(F)F)c1`: the growth was 13.5% (inactive). As for `CSc1nc2c(c(=O)[nH]1)N=C1c3ccccc3C(=O)C1C(c1ccc(F)cc1)N2` (stereo not given), the figure is 74.8% (inactive); as for `COC(=O)/C(CCC=C(C)C)=C1\[C@@H](OC(C)=O)C[C@@]2(C)[C@H]1C[C@@H](O)[C@H]1[C@@]3(C)CC[C@H](NCc4ccccc4)[C@@H](C)[C@@H]3CC[C@@]12C`, 63% (inactive). As for `O=c1c(-c2nc3ccccc3[nH]2)cc2ccccc2n1Cc1cn(Cc2ccccc2Cl)nn1`, the figure is 74.8% (inactive); as for `O=C(Nc1ccc(I)cc1F)c1cc(Br)ccc1O`, 6.95% (active). As for `O=C(NC1C(O)OC(CO)C(O)C1O)NS(=O)(=O)c1ccc(Cl)cc1` (stereo not given), the figure is 109% (inactive); as for `CN(CCc1ccccc1)C(=S)N(C(=O)c1ccc([N+](=O)[O-])cc1)c1ccc(Cl)cc1`, 95.1% (inactive); as for `O=C1/C(=C/c2ccc(O)cc2)COc2ccc(O)cc21`, 106% (inactive).

Regarding `COc1ccc(-n2c(C(O)c3ccccc3)nn(CN3CCOCC3)c2=S)cc1` (stereo not given), the growth was 111% (inactive). For the molecule `Cn1cc([C@@H]2Nc3ccc4[nH]ncc4c3[C@H]3[C@H]4CCC(C4)[C@H]32)c(C(F)(F)F)n1`, the growth was 67.1% (inactive).

For `O=c1oc2ccc(Br)cc2c(=O)n1-c1ccc(Cl)cc1F`, the growth was 9.06% (active). As for `COc1cc2nc(-c3cnc(N(C)C)nc3)nc(NC3CCN(Cc4ccccc4)CC3)c2cc1OC`, the growth was -71.2% (active). As for `CCN1C(=O)N(CC)C2C1NC(=S)N2/N=C/C=C/c1ccccc1OC` (stereo not given), the figure is 30.9% (inactive).
